# Measured values: ChEMBL document CHEMBL1961873, “Compounds: GSK PKIS; Assays: Nanosyn kinase panel” (2012)
# How the values were obtained:
# [1] = molecular target: Tyrosine-protein kinase SYK (Homo sapiens) (UniProt P43405); settings: at 1 µM
# [2] = molecular target: T1, Tyrosine-protein kinase Tec (Homo sapiens) (UniProt P42680); settings: at 0.1 µM
# T1 sequence (whole entry): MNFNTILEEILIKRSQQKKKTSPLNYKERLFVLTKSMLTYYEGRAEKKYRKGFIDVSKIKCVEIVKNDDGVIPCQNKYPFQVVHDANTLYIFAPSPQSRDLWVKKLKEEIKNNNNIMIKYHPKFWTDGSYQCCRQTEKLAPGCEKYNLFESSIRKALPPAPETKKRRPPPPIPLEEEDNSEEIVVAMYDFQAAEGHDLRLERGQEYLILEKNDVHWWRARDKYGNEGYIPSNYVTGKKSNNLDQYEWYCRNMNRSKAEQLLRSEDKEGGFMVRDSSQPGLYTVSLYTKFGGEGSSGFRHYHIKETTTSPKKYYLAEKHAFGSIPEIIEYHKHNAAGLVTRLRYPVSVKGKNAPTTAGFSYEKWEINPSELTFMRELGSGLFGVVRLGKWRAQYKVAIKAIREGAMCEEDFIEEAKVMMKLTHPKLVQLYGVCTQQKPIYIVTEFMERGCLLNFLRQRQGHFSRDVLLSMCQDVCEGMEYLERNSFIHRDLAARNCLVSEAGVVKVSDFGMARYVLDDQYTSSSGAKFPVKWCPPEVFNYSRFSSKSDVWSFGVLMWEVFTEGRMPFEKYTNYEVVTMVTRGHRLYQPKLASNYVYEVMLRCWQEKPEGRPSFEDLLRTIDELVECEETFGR
# [3] = molecular target: T1, Tyrosine-protein kinase Tec (Homo sapiens); settings: at 1 µM
# [4] = molecular target: Angiopoietin-1 receptor (Homo sapiens) (UniProt Q02763); settings: at 0.1 µM
# [5] = molecular target: Angiopoietin-1 receptor (Homo sapiens) (UniProt Q02763); settings: at 1 µM
# [6] = molecular target: T2, Non-receptor tyrosine-protein kinase TNK1 (Homo sapiens) (UniProt Q13470); settings: at 0.1 µM
# T2 sequence (whole entry): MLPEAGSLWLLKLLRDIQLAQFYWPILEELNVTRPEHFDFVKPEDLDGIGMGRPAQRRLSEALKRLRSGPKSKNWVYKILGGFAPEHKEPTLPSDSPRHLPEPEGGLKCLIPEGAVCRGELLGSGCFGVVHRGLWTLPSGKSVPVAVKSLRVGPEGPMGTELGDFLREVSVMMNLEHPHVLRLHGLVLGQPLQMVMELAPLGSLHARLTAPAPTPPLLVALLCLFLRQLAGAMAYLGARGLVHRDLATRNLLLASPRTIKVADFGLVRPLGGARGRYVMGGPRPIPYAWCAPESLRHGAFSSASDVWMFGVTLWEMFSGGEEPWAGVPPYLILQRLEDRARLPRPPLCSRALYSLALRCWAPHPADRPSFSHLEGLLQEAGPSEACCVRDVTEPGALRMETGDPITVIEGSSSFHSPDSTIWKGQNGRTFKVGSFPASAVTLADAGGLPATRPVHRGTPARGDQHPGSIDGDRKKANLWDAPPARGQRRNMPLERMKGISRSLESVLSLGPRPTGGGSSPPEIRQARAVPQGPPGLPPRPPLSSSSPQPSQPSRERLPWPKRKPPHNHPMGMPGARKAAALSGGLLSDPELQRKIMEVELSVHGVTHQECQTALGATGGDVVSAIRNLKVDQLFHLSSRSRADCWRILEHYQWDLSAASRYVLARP
# [7] = molecular target: T2, Non-receptor tyrosine-protein kinase TNK1 (Homo sapiens); settings: at 1 µM
# [8] = molecular target: Activated CDC42 kinase 1 (Homo sapiens) (UniProt Q07912); settings: at 0.1 µM
# [9] = molecular target: Activated CDC42 kinase 1 (Homo sapiens) (UniProt Q07912); settings: at 1 µM
# [10] = molecular target: High affinity nerve growth factor receptor (Homo sapiens) (UniProt P04629); settings: at 0.1 µM
# [11] = molecular target: High affinity nerve growth factor receptor (Homo sapiens) (UniProt P04629); settings: at 1 µM
# [12] = molecular target: BDNF/NT-3 growth factors receptor (Homo sapiens) (UniProt Q16620); settings: at 0.1 µM
# [13] = molecular target: BDNF/NT-3 growth factors receptor (Homo sapiens) (UniProt Q16620); settings: at 1 µM
# [14] = molecular target: NT-3 growth factor receptor (Homo sapiens) (UniProt Q16288); settings: at 0.1 µM
# [15] = molecular target: NT-3 growth factor receptor (Homo sapiens) (UniProt Q16288); settings: at 1 µM
# [16] = molecular target: T3, Tyrosine-protein kinase TXK (Homo sapiens) (UniProt P42681); settings: at 0.1 µM
# T3 sequence (whole entry): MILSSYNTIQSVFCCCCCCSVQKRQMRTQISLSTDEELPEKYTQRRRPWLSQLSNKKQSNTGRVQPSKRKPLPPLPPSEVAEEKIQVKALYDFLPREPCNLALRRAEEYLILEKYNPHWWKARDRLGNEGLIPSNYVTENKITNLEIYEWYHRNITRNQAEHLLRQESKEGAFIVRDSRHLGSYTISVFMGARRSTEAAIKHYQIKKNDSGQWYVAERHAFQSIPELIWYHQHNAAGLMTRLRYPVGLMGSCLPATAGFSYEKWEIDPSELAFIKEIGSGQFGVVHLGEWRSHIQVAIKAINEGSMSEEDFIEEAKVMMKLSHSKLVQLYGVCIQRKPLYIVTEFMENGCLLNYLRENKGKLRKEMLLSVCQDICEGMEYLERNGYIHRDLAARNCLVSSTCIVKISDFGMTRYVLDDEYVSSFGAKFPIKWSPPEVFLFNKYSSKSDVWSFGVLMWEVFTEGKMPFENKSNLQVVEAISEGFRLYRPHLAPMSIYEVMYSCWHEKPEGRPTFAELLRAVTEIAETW
# [17] = molecular target: T3, Tyrosine-protein kinase TXK (Homo sapiens); settings: at 1 µM
# [18] = molecular target: Non-receptor tyrosine-protein kinase TYK2 (Homo sapiens) (UniProt P29597); settings: at 0.1 µM;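 further: each value is a mean of the inhibition readings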
# [19] = molecular target: T4, Dual specificity protein kinase TTK (Homo sapiens) (UniProt P33981); settings: at 1 µM;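 further: reported figures are mean TTK inhibition at 1 µM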
# T4 sequence (whole entry): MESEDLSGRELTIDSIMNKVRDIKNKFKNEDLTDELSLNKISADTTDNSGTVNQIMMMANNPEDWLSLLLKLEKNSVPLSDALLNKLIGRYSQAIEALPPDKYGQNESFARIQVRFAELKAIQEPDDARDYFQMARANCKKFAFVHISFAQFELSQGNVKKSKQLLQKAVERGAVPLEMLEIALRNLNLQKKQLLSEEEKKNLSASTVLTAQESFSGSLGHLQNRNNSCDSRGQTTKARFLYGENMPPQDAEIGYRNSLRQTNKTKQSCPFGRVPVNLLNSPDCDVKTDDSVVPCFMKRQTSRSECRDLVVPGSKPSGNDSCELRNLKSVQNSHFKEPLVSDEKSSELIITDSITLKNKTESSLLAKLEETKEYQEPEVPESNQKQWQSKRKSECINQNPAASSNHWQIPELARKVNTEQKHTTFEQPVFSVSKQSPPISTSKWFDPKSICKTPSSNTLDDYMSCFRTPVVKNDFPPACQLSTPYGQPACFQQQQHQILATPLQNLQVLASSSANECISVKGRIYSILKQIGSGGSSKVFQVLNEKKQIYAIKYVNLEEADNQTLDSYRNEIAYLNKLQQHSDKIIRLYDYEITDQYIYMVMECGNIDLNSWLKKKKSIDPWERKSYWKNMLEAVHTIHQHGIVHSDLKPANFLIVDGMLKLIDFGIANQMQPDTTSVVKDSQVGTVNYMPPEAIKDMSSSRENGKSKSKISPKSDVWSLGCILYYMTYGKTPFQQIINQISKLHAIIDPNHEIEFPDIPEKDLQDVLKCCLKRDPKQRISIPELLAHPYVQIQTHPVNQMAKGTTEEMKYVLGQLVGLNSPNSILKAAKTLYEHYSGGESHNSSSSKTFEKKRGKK
# [20] = molecular target: T5, Aurora kinase A (Homo sapiens) (UniProt O14965); settings: at 0.1 µM;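 further: each reported value is a mean percent inhibition of Aurora-A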
# T5 sequence (whole entry): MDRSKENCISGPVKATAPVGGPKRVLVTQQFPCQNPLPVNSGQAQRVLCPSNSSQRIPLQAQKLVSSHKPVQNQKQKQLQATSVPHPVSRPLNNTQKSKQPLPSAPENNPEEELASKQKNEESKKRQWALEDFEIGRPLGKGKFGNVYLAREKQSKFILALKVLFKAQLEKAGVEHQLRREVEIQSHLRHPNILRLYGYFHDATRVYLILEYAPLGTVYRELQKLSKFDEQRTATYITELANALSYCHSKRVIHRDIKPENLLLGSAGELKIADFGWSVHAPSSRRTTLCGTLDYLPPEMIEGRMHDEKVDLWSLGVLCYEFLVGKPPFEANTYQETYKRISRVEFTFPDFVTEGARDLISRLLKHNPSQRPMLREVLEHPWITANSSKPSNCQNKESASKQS
# Sequence of High affinity nerve growth factor receptor (Homo sapiens) (P04629 33-796 limits assumed): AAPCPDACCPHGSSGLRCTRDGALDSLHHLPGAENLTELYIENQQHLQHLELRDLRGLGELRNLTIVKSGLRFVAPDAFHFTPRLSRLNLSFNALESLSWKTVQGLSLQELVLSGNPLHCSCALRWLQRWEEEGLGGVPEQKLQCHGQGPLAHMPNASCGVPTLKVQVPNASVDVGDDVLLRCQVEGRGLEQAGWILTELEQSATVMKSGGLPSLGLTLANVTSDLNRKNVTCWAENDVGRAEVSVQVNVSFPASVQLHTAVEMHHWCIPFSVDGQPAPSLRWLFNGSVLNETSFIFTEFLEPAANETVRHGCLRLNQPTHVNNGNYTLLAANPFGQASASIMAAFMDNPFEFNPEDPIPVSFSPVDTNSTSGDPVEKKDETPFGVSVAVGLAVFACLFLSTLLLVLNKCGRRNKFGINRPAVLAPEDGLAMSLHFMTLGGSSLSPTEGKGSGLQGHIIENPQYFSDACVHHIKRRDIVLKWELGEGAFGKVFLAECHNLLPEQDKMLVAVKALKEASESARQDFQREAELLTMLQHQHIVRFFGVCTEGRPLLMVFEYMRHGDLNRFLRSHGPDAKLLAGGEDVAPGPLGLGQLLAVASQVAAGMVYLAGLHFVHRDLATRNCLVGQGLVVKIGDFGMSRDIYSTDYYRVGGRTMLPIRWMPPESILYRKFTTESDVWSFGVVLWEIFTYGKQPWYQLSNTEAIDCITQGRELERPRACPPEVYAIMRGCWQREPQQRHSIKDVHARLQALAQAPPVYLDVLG
# Sequence of Non-receptor tyrosine-protein kinase TYK2 (Homo sapiens) (P29597 whole entry): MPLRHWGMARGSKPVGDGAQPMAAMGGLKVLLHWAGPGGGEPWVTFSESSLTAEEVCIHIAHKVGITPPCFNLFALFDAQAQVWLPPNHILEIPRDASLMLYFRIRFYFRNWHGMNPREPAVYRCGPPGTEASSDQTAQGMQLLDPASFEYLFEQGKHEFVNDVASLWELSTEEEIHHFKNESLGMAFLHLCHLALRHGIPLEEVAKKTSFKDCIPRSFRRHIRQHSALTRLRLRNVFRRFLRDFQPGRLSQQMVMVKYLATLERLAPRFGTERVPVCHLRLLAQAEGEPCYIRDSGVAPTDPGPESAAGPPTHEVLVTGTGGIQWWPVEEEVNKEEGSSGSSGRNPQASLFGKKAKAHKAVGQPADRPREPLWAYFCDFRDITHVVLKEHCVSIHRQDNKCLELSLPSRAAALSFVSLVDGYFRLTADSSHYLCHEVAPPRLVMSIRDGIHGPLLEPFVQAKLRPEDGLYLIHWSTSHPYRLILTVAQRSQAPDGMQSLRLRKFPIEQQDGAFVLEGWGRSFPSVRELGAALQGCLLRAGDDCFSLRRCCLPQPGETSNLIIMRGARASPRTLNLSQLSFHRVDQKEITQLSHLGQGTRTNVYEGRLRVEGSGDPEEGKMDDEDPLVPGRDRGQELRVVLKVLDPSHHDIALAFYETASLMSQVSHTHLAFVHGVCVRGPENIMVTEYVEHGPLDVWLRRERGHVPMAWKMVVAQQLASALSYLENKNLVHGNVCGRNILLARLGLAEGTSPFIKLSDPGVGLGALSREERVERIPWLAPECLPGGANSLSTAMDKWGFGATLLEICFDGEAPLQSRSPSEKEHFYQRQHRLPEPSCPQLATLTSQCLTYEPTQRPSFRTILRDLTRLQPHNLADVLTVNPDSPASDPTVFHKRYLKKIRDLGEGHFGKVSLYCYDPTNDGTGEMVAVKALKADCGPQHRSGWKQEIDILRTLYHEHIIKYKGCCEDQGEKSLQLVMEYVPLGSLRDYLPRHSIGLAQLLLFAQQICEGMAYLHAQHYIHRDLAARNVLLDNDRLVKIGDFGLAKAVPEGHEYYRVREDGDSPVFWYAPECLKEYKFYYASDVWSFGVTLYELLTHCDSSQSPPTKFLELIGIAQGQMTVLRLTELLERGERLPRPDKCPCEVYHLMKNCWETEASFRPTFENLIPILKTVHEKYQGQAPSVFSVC
# Sequence of BDNF/NT-3 growth factors receptor (Homo sapiens) (Q16620 32-822 limits assumed): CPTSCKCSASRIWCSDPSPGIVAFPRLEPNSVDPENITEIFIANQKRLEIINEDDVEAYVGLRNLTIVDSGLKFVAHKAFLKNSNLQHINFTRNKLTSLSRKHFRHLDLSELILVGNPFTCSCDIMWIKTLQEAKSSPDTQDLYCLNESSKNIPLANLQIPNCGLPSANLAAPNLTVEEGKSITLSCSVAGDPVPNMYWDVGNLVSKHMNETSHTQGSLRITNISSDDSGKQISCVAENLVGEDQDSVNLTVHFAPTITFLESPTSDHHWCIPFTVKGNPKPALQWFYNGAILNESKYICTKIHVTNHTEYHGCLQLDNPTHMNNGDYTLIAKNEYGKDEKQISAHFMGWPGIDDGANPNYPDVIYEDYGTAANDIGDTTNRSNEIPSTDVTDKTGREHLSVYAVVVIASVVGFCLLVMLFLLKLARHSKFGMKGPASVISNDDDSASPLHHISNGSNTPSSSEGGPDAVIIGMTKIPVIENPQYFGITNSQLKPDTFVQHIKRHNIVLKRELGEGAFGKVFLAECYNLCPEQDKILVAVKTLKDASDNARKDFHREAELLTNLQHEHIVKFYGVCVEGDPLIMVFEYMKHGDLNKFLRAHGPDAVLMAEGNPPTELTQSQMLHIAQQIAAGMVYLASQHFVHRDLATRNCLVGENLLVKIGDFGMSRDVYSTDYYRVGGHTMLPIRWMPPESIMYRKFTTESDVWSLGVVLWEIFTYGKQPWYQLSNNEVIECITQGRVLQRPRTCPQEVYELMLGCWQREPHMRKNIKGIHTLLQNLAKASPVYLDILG
# Sequence of Activated CDC42 kinase 1 (Homo sapiens) (Q07912 whole entry, looked up): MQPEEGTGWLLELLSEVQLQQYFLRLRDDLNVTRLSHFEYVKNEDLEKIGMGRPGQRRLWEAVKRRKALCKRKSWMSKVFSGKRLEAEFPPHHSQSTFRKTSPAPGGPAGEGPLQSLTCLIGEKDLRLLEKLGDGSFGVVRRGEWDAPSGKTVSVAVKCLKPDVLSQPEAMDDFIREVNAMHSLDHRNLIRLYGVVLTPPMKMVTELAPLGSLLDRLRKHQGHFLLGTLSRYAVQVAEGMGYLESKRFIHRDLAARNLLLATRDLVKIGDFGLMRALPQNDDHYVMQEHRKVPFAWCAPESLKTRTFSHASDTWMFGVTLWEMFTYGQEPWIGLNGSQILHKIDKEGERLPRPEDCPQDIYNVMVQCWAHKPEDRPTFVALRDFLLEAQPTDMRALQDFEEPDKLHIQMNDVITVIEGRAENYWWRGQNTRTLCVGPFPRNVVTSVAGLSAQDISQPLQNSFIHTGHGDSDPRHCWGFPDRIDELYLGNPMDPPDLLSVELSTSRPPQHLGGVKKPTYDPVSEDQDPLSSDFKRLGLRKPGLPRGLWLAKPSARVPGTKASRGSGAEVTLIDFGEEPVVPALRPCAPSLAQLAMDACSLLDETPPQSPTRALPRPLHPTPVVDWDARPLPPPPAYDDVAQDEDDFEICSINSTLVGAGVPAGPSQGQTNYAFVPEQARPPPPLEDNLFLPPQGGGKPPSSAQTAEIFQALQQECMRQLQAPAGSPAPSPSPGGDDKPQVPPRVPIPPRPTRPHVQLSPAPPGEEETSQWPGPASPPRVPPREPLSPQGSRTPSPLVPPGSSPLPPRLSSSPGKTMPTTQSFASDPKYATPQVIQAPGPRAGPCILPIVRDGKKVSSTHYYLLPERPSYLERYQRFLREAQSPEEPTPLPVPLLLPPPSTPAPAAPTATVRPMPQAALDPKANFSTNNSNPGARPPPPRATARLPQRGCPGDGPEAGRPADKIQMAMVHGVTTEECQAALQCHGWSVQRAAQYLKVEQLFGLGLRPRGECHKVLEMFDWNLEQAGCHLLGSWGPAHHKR
# Sequence of Angiopoietin-1 receptor (Homo sapiens) (Q02763 whole entry): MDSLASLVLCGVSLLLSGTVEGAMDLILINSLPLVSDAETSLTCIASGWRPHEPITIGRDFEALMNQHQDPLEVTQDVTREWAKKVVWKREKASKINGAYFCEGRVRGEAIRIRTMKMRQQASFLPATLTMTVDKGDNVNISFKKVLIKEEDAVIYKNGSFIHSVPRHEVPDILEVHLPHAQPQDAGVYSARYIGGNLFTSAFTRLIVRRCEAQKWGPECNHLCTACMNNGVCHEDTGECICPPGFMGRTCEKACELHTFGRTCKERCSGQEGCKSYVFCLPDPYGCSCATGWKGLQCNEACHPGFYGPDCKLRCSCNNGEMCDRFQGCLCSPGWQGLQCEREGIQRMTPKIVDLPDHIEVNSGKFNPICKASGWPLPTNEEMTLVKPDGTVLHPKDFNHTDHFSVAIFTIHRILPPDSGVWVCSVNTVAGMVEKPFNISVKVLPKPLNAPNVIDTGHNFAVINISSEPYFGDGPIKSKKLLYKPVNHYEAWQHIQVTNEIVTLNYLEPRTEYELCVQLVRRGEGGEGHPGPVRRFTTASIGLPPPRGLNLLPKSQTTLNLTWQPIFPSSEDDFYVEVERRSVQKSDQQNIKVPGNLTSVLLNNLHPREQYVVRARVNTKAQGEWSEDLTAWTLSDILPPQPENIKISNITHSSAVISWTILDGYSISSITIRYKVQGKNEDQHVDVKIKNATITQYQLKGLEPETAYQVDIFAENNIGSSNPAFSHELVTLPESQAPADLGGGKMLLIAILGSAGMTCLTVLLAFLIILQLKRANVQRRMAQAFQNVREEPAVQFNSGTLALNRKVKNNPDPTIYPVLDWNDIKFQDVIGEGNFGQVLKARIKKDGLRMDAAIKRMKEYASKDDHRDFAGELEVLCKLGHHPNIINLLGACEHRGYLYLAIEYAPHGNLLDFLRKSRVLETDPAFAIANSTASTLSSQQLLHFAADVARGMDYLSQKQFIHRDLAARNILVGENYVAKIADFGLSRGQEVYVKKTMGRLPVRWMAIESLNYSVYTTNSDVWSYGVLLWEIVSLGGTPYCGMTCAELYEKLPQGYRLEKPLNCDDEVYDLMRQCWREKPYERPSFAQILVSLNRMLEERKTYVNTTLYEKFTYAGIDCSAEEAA
Structure (SMILES),inhibition [1] [%],inhibition [2] [%],inhibition [3] [%],inhibition [4] [%],inhibition [5] [%],inhibition [6] [%],inhibition [7] [%],inhibition [8] [%],inhibition [9] [%],inhibition [10] [%],inhibition [11] [%],inhibition [12] [%],inhibition [13] [%],inhibition [14] [%],inhibition [15] [%],inhibition [16] [%],inhibition [17] [%],inhibition [18] [%],inhibition [19] [%],inhibition [20] [%]
N#Cc1c(NC(=O)c2ccccc2F)sc2c1CCCC2,0.42,-1.7,0.35,-1.22,3.44,-2.62,-0.58,-0.05,3,-0.84,-2.78,-1.85,-1.97,0.83,-1.95,-0.16,1.71,2.79,1.13,-0.7
NS(=O)(=O)c1ccc(N/N=C2\C(=O)Nc3ccc(Cl)cc32)cc1,-3.16,4.2,6.14,0.79,3.42,3.04,20.5,0.4,3.7,3.01,17.9,5.72,34.7,9.02,42.3,3.22,4.96,-4.4,45.1,3.86
OCc1ccc(-c2nc(-c3ccccn3)c(-c3ccc4c(c3)OCO4)[nH]2)cc1,-0.31,7.61,11.1,2.48,6.23,5.37,-4.68,1.72,2.78,3.27,3.45,3.16,1,4.37,3,6.42,12.5,-1.9,9.01,4.4
Cc1ccc2c(-c3ccnc(Nc4cccc(C(F)(F)F)c4)n3)c(-c3ccccc3)nn2n1,-5.34,8.8,38.3,3.55,8.11,2.78,19.5,0.98,2.35,1.79,7.09,4.09,5.15,2.41,5.05,6.16,17.2,-1.28,10.6,1.82
N#Cc1cccc(Nc2nccc(-c3cnn4ncccc34)n2)c1,53.2,8.87,39.3,3.66,18.6,11.9,52.3,2.35,11.7,15.4,65.7,24.3,75.3,28.2,87.5,5.32,24.4,-4.17,35,11.3
ON=C1CCc2cc(-c3nc(C4CCNCC4)[nH]c3-c3ccncc3)ccc21,0.36,1.46,2.88,1.37,1.77,-4.28,-5.17,-0.93,-2.5,-3.45,-1.26,-0.05,-1.18,-1.73,-0.26,1.85,2.25,-1.08,2.17,-0.5
O=C1Nc2ccccc2/C1=C/Nc1ccc2[nH]c(=O)[nH]c2c1,-5.15,9.34,13.8,5.76,9.19,4.65,21.3,1.41,4.86,11.6,53.9,26.2,72.7,26.2,74.2,6.68,7.08,-6.64,38.8,6.9
C[C@@H](Oc1cc(-n2cnc3ccc(OCC4CCN(C)CC4)cc32)sc1C(N)=O)c1ccccc1C(F)(F)F,0.25,-1.52,-0.1,5.78,32.4,3.21,30.3,5.42,46.1,-0.37,0.72,-0.51,1.01,-0.61,0.64,-1.27,1.35,2.67,1.44,-0.53
COc1cc2ncnc(Nc3ccc4c(cnn4Cc4ccccc4)c3)c2cc1OC,0.48,3.95,17.7,4.78,10.2,7.1,35.6,0.51,4.91,0.45,2.18,2.13,3.38,1.5,2.59,0.73,4.56,-1.09,13.2,1.22
Cc1ccc2c(c1)/C(=N/Nc1ccc(S(N)(=O)=O)cc1)C(=O)N2,-2.83,1.52,4.33,-0.15,2.63,-2.23,3.63,-0.48,-0.62,-1.8,11.8,3.81,31.2,4.95,39.2,1.24,3.92,1.2,33.2,2.87
COC(=O)c1ccc2c(c1)C(=Cc1cc(Br)c(O)c(Br)c1)C(=O)N2,-1.69,9.11,7.75,3.09,3.01,25.5,70.2,0.88,8.96,2.4,6.54,3.26,8.43,2.35,12.1,6.42,12.3,5.83,25.2,30.8
Cc1ccc(C(=O)NC2CC2)cc1-c1ccc2[nH]ncc2c1,-0.05,-3.67,-3.15,0.34,3.3,-1.01,4.02,-0.76,2.48,1.88,-1.16,-1.91,-0.53,-1.71,0.33,-2.22,0.71,0.52,-6.13,-3.2
COc1cccc(-n2nc(C)c3c(N/N=C(\C)c4ccncc4)ncnc32)c1,2.38,1.82,3.53,0.73,2.25,-1.41,0.13,-0.22,0.84,0.99,2.57,-1.2,0.69,-2.28,-0.38,3.18,2.67,0.67,2.24,1.27
